Inconclusive results are not listed. A number with no mark means an inactive call. Active and inactive are the calls of the source. Calls follow the shape of the dose curve; as a rule, active = well fitted inhibition curve with a large enough effect; inconclusive = small, poorly fitted or top-dose-only effect; inactive = no such curve, though single readings can be large or run the other way.
% is scaled to controls: 0 for no effect and ±100 for the full control effect; potency is read from the fitted curve at half-maximal effect.

The assay concerns Zika virus NS2B-NS3 protease (unlinked complex). Nature of the assay: Primary screen GU Rhodamine qHTS for Zika virus inhibitors: Unlinked NS2B-NS3 protease assay (AID 1347159). Also: nearly all actives have a fitted effect of over 60% in size. The note with it: Recombinant ZIKV NS2B-NS3 protease, Rhodamine110 substrate fluorescence; series mostly up to 107 µM; activity change, negative = inhibition: at the top concentration. The essentials: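 Unlinked NS2B/NS3, 25 nM; Rhod110 peptide, 1.5 microM; compounds, up to 114 microM. Reaction run 15 min at RT in 10 mM Tris-HCl pH 8.0, 0.01% Tween 20; kinetic fluorescence change fitted with a 4-parameter Hill model.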
As for `C/C=C(\C)C(=O)OC1C(C)C2(O)C(C=C(CO)CC3(O)C(=O)C(C)=CC32)C2C(C)(C)C12OC(=O)C(C)C` (stereo not drawn), the “activity change, negative = inhibition” value was -2.46% [at 57.1 µM].
For `C=C1CCC2C(C)(C)CCCC2(C)C1CC/C(C)=C\CO` (stereo not drawn), the Potency was 17.8 µM (active).
Consider `C=CC(C)(C)C12CC3C(=O)N4C(CC5(C(C)(C)C=C)c6ccccc6NC45)C(=O)N3C1Nc1ccccc12` (stereo not drawn), for which the “activity change, negative = inhibition” value is -14.3% [at 57.1 µM].
For the compound `C/C=C(/C)C(=O)O[C@H]1[C@H](OC(=O)/C(C)=C\C)[C@@]23C(CC1(C)C)[C@]1(CCC4[C@@]5(C)CC[C@H](O[C@@H]6O[C@H](C(=O)O)[C@@H](O)[C@H](O[C@@H]7O[C@H](CO)[C@H](O)[C@H](O)[C@H]7O[C@@H]7O[C@@H](C)[C@H](O)[C@@H](O)[C@H]7O[C@@H]7OC[C@@H](O)[C@H](O)[C@H]7O)[C@H]6O[C@@H]6O[C@H](CO)[C@H](O)[C@H](O)[C@H]6O)C(C)(C)C5CC[C@@]4(C)[C@]1(C)C[C@H]2O)O[C@H]3O` (stereo partly drawn), the Potency was 3.98 µM (active).
Regarding `Cc1ccc(O)cc1Nc1ccnc(Nc2cccc(C(N)=O)c2)n1`, the “activity change, negative = inhibition” value was 20.2%.
Take `O=C(N[C@H]1CCN(C(=O)c2cc(C(F)(F)F)cc(C(F)(F)F)c2)[C@H](Cc2ccc(Cl)cc2)C1)c1ccnc2ccccc12`: the “activity change, negative = inhibition” value is 10.4% [at 57.1 µM].
The same measure, in the same setting: the same measure for `O=C(Nc1ccc(Cl)cc1)Nc1cccc(-c2cccc(N3CCCC3)n2)c1`: 0%.
For the compound `COc1ccnc(CS(=O)c2nc3cc(OC(F)F)ccc3[nH]2)c1OC` (stereo not drawn), the “activity change, negative = inhibition” value was 0%.
For `Cc1c(F)ccc(C(=O)Nc2cc([N+](=O)[O-])ccc2N2CCN(C)CC2)c1Cl`, the “activity change, negative = inhibition” value was 10.6%.
The same measure, in the same setting: the same measure for `COc1ccc(C2(N(C)C(=O)c3ccc(NC(=O)c4ccco4)cc3)CCOCC2)cc1`: 14.2%; for `COc1ccc2nc3n[nH]c(C)c3c(NCCOCCO)c2c1`: 11.9%; for `CC(=O)OC1CC(C)(C(=O)O)CC2C3=CC(=O)C4C5(C)CCC(OC6OC(C(=O)O)C(O)C(O)C6OC6OC(C(=O)O)C(O)C(O)C6O)C(C)(C)C5CCC4(C)C3(C)CCC12C` (stereo not drawn): -1.06% [at 32.5 µM].
Take `CC[C@@H](C)[C@@H]1OC2(C=C[C@H]1C)C[C@@H]1C[C@H](C/C=C(\C)[C@H](O[C@H]3C[C@H](OC)[C@H](O[C@H]4C[C@H](OC)[C@H](NC(C)=O)[C@H](C)O4)[C@H](C)O3)[C@H](C)/C=C/C=C3\CO[C@H]4[C@H](O)C(C)=C[C@@H](C(=O)O1)[C@@]34O)O2` (stereo partly drawn): the “activity change, negative = inhibition” value is 0%.
As to `O=S(=O)(Cc1ccccc1)Nc1ccc(-c2ccc3c(cnn3-c3ccc(F)cc3)c2)c(C(F)(F)F)c1`, the Potency is 20 µM (active).
As for `CC(C)S(=O)(=O)NC[C@@H]1CC(c2ccc(N3CCCC3)c(F)c2)=NO1`, the “activity change, negative = inhibition” value is 50.5%.
Consider `O=C1C[C@]23C=CCN4CCC5c6cc7c(cc6N1[C@@]5(CC2)C43)OCO7` (stereo partly drawn), for which the “activity change, negative = inhibition” value was -11.9%.
Same read-out and setting: as for `O=C(Nc1ccn(Cc2ccc(O)cc2C(F)(F)F)n1)c1c(F)cccc1F`, the figure is -14.3%.
As to `Cc1[nH]c(/C=C2\C(=O)Nc3cc(-c4ccccc4)ccc32)c(C)c1CCC(=O)O`, the Potency is 1.78 µM (active).
Turning to `CC[C@@H](C)Nc1cc(C(=O)NC2CC3CC[C@@H](C2)N3c2ccc(C(=O)C3CC3)cn2)c(C)cc1C(N)=O` (stereo partly drawn), the “activity change, negative = inhibition” value was -8.83%.
Consider `CC(C)CCNC(=O)[C@H](CC(C)C)NC(=O)[C@H]1O[C@@H]1C(=O)O`, for which the “activity change, negative = inhibition” value was 0.0034%.
On to `CC(=O)O[C@H]1[C@H](O)C[C@@]2(C)C(CC[C@]3(C)C2CC=C2C4CC(C)(C)CC[C@]4(C(=O)O)CC[C@]23C)C1(C)C` (stereo partly drawn), for which the Potency is 7.94 µM (active).
On to `CC[C@H](C)/C=C(C)/C=C/C1=CC2=CC(=O)[C@]3(C)OC(=O)[C@@H](C(C)=O)[C@@H]3C2=CO1`, for which the Potency is 10 µM (active).
For `CCCCc1ccc(NS(=O)(=O)c2ccc(F)cc2)cc1`, the Potency was 50.1 µM (active).
On the same count and under the same terms, as for `CC[C@@H](Nc1c(Nc2cccc(C(=O)N(C)C)c2O)c(=O)c1=O)c1cc(C(C)C)co1`, the figure is 22.4 µM (active).
On to `CC(C)(C)c1ccc(C(=O)Nc2cc(Cl)c(Br)cc2C(=O)O)cc1`, for which the Potency was 2.51 µM (active).
Take `CCC(C)C(=O)Oc1cc(C)ccc1C1(COC(=O)C(C)C)CO1` (stereo not drawn): the “activity change, negative = inhibition” value is 0.337%.
Still for that read-out and setting: as for `COc1ccc2nc(-c3cc(OC)c(OC)c(OC)c3)cc(C(=O)NCC(=O)Nc3ccc(C(C)=O)cc3)c2c1`, the figure is 6.35%.
As for `CCc1c(Cl)c(O)c(Cl)c(O)c1C(=O)O[C@H]1[C@H](O)[C@H](OC)[C@H](OC/C2=C\C=C\C[C@H](O)/C(C)=C\[C@H](CC)[C@@H](O[C@@H]3OC(C)(C)[C@@H](OC(=O)C(C)C)[C@H](O)[C@@H]3O)/C(C)=C/C(C)=C/C[C@@H]([C@@H](C)O)OC2=O)O[C@@H]1C`, the Potency is 11.2 µM (active).

Source of the values: PubChem BioAssay (NCATS).
